The supplement of paper PMC6555819

Columns and labels:
Assay in all cases: PBM binding z-score (relative to random genomic background probes); higher = stronger binding; sequences stand for … in GC…GCGATTGACAGCGTAGAATGAAGG
[1] = system: FXR:RXRa (NR concentration 270 nM, RXRa partner concentration 90 nM)
How it was run: (§1)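 For binding z-scores, the reference was random background probes on custom Agilent 4×180K protein-binding microarrays. These arrays were incubated 1 h with ligand-free nuclear receptor dimers in PBS pH 7.4, 2% milk, 0.02% Triton X-100, 1 mM DTT, 0.2 mg/mL BSA and 0.4 mg/ml salmon testes DNA. Fluorescence was scanned after antibody detection of each partner (one per run) and regression-normalized.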

[2] = system: LXRa:RXRa (NR concentration 270 nM, RXRa partner concentration 90 nM)
How it was run: as §1

[3] = system: LXRa homodimer (NR concentration 270 nM)
How it was run: as §1

[4] = system: LXRb:RXRa (NR concentration 270 nM, RXRa partner concentration 90 nM)
How it was run: as §1

[5] = system: LXRb homodimer (NR concentration 270 nM)
How it was run: as §1

[6] = system: PPARa:RXRa (NR concentration 270 nM, RXRa partner concentration 90 nM)
How it was run: as §1

[7] = system: PPARg:RXRa (NR concentration 180 nM, RXRa partner concentration 90 nM)
How it was run: as §1

[8] = system: PPARg:RXRa 270nM:90nM, anti-RXR (NR concentration 270 nM, RXRa partner concentration 90 nM)
How it was run: as §1

[9] = system: PPARg:RXRa 30nM:10nM, anti-RXR (NR concentration 30 nM, RXRa partner concentration 10 nM)
How it was run: as §1

[10] = system: PPARg:RXRa 90nM:30nM, anti-RXR (NR concentration 90 nM, RXRa partner concentration 30 nM)
How it was run: as §1

[11] = system: PPARg:RXRa DBDmut IVT, anti-RXR (DBD mutation: RXRa K156A/R161A, NR concentration 270 nM, RXRa partner concentration 90 nM)
How it was run: as §1

[12] = system: PPARg:RXRa IVT, anti-PPARg (NR concentration 270 nM, RXRa partner concentration 90 nM)
How it was run: as §1

[13] = system: PPARg DBDmut:RXRa IVT, anti-PPARg (DBD mutation: PPARg1 K132A/R137A, NR concentration 270 nM, RXRa partner concentration 90 nM)
How it was run: as §1

[14] = system: PPARg DBDmut IVT, anti-PPARg (DBD mutation: PPARg1 K132A/R137A, NR concentration 270 nM)
How it was run: as §1

[15] = system: PPARg homodimer (NR concentration 180 nM)
How it was run: as §1

[16] = system: PXR:RXRa (NR concentration 270 nM, RXRa partner concentration 90 nM)
How it was run: as §1

[17] = system: PXR homodimer (NR concentration 270 nM)
How it was run: as §1

[18] = system: RARa:RXR (NR concentration 270 nM, RXRa partner concentration 90 nM)
How it was run: as §1

[19] = system: RARa homodimer (NR concentration 270 nM)
How it was run: as §1

[20] = system: RARb:RXRa (NR concentration 270 nM, RXRa partner concentration 90 nM)
How it was run: as §1

Row | Sequence | PBM binding z-score [1] | PBM binding z-score [2] | PBM binding z-score [3] | PBM binding z-score [4] | PBM binding z-score [5] | PBM binding z-score [6] | PBM binding z-score [7] | PBM binding z-score [8] | PBM binding z-score [9] | PBM binding z-score [10] | PBM binding z-score [11] | PBM binding z-score [12] | PBM binding z-score [13] | PBM binding z-score [14] | PBM binding z-score [15] | PBM binding z-score [16] | PBM binding z-score [17] | PBM binding z-score [18] | PBM binding z-score [19] | PBM binding z-score [20]
1 | ATACCAAGTTGATCGTGAGGTCGTTGATACTAAC | 1.48 | 1.03 | 0.823 | 1.31 | 0.171 | 1.22 | 0.148 | 0.229 | 0.0312 | 0.0356 | -0.0424 | -0.015 | 0.231 | 0.701 | 1.02 | 2.78 | 1.61 | 1.78 | 1.04 | 0.897
2 | CTCGAAAGGTCGGTAGAGGTGAGTATACGGATAA | 2.48 | 2.01 | 0.0371 | 1.32 | -0.315 | 2.86 | 1.02 | 1.75 | 0.538 | 0.994 | -0.427 | 1.32 | -0.234 | 0.272 | 1.1 | 2.69 | 0.0204 | 2.63 | 0.416 | 3.13
3 | GCTAGTTGGTCAGTAAAAGGTCCCACACCGGTCG | -0.338 | -0.272 | -0.431 | -0.485 | -0.39 | -0.0763 | -0.0473 | 0.383 | -0.539 | -0.225 | 0.066 | 0.0788 | -0.0613 | -0.438 | 0.327 | -0.35 | -0.579 | 0.0824 | 0.292 | 0.845
4 | ATATGAAGGTTACATCCGGGTCATTCAGGCTATG | 2.82 | 4.87 | 1.86 | 3.51 | 0.71 | 3.69 | 2.35 | 2.52 | 1 | 1.58 | 2.04 | 3.33 | 1.37 | 1.68 | 3.27 | 4.21 | 2.67 | 4.2 | 0.977 | 3.16
5 | CGTCAAAGTTCAATGTAACGTAACAGAAAGCAGC | 6.08 | 5.08 | 3.29 | 3.5 | 1.74 | 4.08 | 3.65 | 4.35 | 1.83 | 3.34 | 0.367 | 1.51 | 1.4 | 0.705 | 2.6 | 4.03 | 4 | 3.03 | 1.95 | 4.83
6 | GCTAGTTGGTCAGTAAAAGCTCACACACCGGTCG | -0.135 | -0.249 | -0.0683 | -0.56 | -0.539 | -0.386 | 0.13 | -0.0391 | -0.355 | -0.193 | 0.623 | -0.0359 | -1.02 | -0.165 | -0.00408 | -0.622 | -0.0329 | -0.419 | 0.154 | 0.596
7 | GCGACTGGGGCATCAGCAGGTTACCATTACTTAA | -0.552 | -0.326 | -0.0382 | 0.719 | -1.11 | 0.893 | 0.716 | 0.73 | -0.277 | 0.0982 | 3.98 | 3.38 | -0.628 | -0.712 | 0.00295 | -0.132 | -0.395 | 0.221 | -0.0866 | 0.832
8 | ACAGACAGGTGAGTGAAGGTAACTTAGCTGGACG | 0.0414 | 0.0601 | -0.497 | -0.508 | -0.62 | -0.0817 | 0.693 | -0.15 | -0.0448 | -0.0872 | 0.507 | 0.549 | -0.0823 | -0.397 | 0.206 | -0.213 | -0.19 | 0.132 | -0.0854 | 0.486
9 | GCTGCTAGGTCAACTTATGGTCAGCTAAAGCTCG | 4.49 | 2.98 | 0.539 | 2.52 | 0.4 | 3.87 | 2.95 | 3.14 | 0.913 | 2.31 | 4.77 | 4.25 | -0.352 | -0.235 | 2.49 | 2.17 | -0.587 | 3.6 | 0.316 | 4.4
10 | CAGCCTAGCTCAGGGCCAGTATAGGAGGAACGTT | -1.13 | -1.14 | -0.395 | -1.15 | -1.28 | -1.21 | -0.195 | -1.24 | -1.24 | -1.17 | -0.913 | -0.949 | -2.22 | -2.03 | -1.23 | -0.988 | -0.337 | -1.33 | -0.424 | -0.591
11 | AAATGTAGGTTAGCTGGGGTCATTCAGACTAGGC | 4.53 | 5.93 | 3.17 | 4.82 | 0.888 | 5.67 | 6.42 | 5.77 | 3.31 | 5.16 | 7.19 | 7.11 | 4.54 | 3.23 | 3.17 | 6.55 | 4.04 | 6.04 | 0.836 | 3.28
12 | TCATATAGGTAAAAGGTGAAATTCGGTGTGGTAA | 2.42 | 1.99 | 0.471 | 2.11 | 0.332 | 5.49 | 8.93 | 8.13 | 8.19 | 8.89 | 5.31 | 5.24 | 2.68 | 1.94 | 2.68 | 1.62 | 1.11 | 2.81 | 1.72 | 1.89
13 | CGAACTGGGTCAGAACAGGACAGTGAAGGATGAT | 0.455 | 0.381 | -0.423 | 0.0427 | -0.721 | 2.66 | 4.95 | 3.9 | 1.63 | 3.42 | 6.73 | 6.56 | 2.09 | 2.05 | 0.887 | 1.06 | -0.389 | 1.31 | 0.0168 | 2.23
14 | TAGCCTAGGTCATTCAGGGGACAGTATAGAAAGC | 4.83 | 4.05 | 1.41 | 3.39 | 1.57 | 3.96 | 2.88 | 2.81 | 0.785 | 1.62 | 2.17 | 3.28 | 0.412 | 0.909 | 1.58 | 2.58 | 0.0541 | 3.72 | 0.228 | 4.09
15 | TCTATTAGTTGAAGGCCAACCGACGAGTCCGTTT | 0.871 | 1.16 | 0.259 | 0.921 | 0.342 | 1.28 | 0.257 | 2.32 | 4.11 | 2.96 | 2.37 | 0.522 | 0.431 | 0.553 | 1.36 | 0.903 | 1.4 | 0.79 | 1.21 | 1.02
